In assay [1] the target is Cytochrome P450 3A7 (Homo sapiens) (UniProt P24462). As to the kind of experiment: Cytochrome P450 family 3 subfamily A member 7 (CYP3A7) small molecule antagonists: luciferase biochemical qHTS assay (AID 1963596). Also: % is scaled to controls: 0 for no effect and ±100 for the full control effect; nearly all actives have a fitted effect of over 40% in size. The following applies: P450-Glo CYP3A7 enzyme luminescence, 1 h; series mostly up to 57.4 µM. The method, boiled down: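 Luminescence from luciferin released by CYP3A7 from a proluciferin substrate, read 20 min after detection reagent. Compound and enzyme-substrate mix sat 10 min before NADPH regeneration solution; reaction ran 1 h at room temperature.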

Assay [2] in a line: Viability qHTS for spleen associated tyrosine kinase inhibitor (SYKi) naive MV4-11 cells (AID 1963823). Also: nearly all actives have a fitted effect of over 40% in size. Also: potency is read from the fitted curve at half-maximal effect. The following applies: MV4-11 AML viability, CellTiter-Glo luminescence, 72 h; series mostly up to 45 µM. The gist of the method:
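SYKi-naive MV4-11 AML cells, 500 per well, were exposed to library compounds for 72 hr at 37 C, 5% CO2. Viability was then read by CellTiter-Glo luminescence after 10 min at room temperature.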
For orientation: In qHTS, concentration-response curves come from the screen itself.

Assay [3] can be described thus: Viability qHTS for spleen associated tyrosine kinase inhibitor (SYKi) drug resistant MV4-11 cells (AID 1963824). Also: nearly all actives have a fitted effect of over 35% in size. Also: potency is read from the fitted curve at half-maximal effect. As to conditions: SYKi-resistant MV4-11 viability, CellTiter-Glo, 72 h; series mostly up to 45 µM. The method, boiled down:
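SYK-inhibitor-resistant MV4-11 AML cells were seeded at 500 per well onto compound and cultured 72 hours (37 °C, 5% CO2). CellTiter-Glo was then added, and after 10 min at room temperature, luminescence gave viability.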

The values that follow come from PubChem BioAssay (NCATS).

The structures appear in SMILES notation. Where “and” joins values, the source holds several entries; their conditions need not be identical. Equal entries are not always repeated. Results filed as inconclusive are left out. A number with no mark means an inactive call. Calls of active or inactive are those of the source. Calls follow the shape of the dose curve; as a rule, active = well fitted curve in the direction sought with a large enough effect; inconclusive = small, poorly fitted or top-dose-only effect, or another doubt; inactive = no such curve, though single readings can be large; an effect the other way counts as inactive or inconclusive. Where a SMILES comes first, the peptide text is derived from it. [ ]: non-standard residue; d: D form. pGlu = O=C1CC[C@@H](C(=O)O)N1

Cytochrome P450 3A7 (Homo sapiens), sequence (P24462 whole entry, looked up): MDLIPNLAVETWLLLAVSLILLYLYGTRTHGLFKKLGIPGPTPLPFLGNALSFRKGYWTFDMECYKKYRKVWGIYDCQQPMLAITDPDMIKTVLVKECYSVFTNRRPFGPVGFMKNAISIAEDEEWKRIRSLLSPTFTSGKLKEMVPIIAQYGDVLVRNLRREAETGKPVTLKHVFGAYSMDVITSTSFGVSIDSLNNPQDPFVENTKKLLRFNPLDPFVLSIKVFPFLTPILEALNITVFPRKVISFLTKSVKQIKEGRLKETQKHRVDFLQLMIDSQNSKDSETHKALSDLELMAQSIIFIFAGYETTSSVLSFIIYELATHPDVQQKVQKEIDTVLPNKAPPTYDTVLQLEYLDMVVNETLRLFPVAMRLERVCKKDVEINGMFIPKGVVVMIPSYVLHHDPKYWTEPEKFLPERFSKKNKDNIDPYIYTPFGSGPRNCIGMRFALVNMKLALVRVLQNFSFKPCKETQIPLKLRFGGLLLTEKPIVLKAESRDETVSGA

Regarding `CCCCN(CCCC)CC(O)c1cc(Cl)cc2c1-c1ccc(Cl)cc1/C2=C/c1ccc(Cl)cc1` (centres undefined), the Potency result in assay [1] was “inactive”. Further, the Potency in assay [2] is 20.9 µM (active); in assay [3] it was 18.8 µM (active).

With `O=C(Nc1cccc(C(F)(F)F)c1)Nc1ccc(Br)cc1-c1nn[nH]n1`, the Potency entry in assay [1], in assay [2] and in assay [3] was “inactive” throughout.

Take `CC[N+](C)(C)c1cccc(O)c1`: the Potency result in assay [1], in assay [2] and in assay [3] was “inactive” in each case.

On to `CCCOc1ccccc1-c1nc2n[nH]nc2c(=O)[nH]1`, for which the Potency entry in assay [1], in assay [2] and in assay [3] was “inactive” throughout.

As for `O=C(O)c1n[nH]c2c1C[C@H]1C[C@@H]21`, the Potency entry in assay [1], in assay [2] and in assay [3] was “inactive” each time.

Consider `CN(C)CCCNc1nc(CN2CCN(C(c3ccc(Cl)cc3)c3ccc(Cl)cc3)CC2)nc2ccccc12`, for which the Potency result in assay [1] was “inactive”. Besides, the Potency in assay [2] was 2.06 µM (active); in assay [3], 3.26 µM (active).

Take `Cc1cn(C[C@H](N)C(=O)O)c(=O)n(Cc2ccsc2C(=O)O)c1=O`: the Potency result in assay [1], in assay [2] and in assay [3] was “inactive” each time.

For `O=C(Nc1cccnn1)N1CCN(c2nccc(-c3ccc(F)c(F)c3)n2)CC1`, the Potency entry in assay [1], in assay [2] and in assay [3] was “inactive” throughout.

For the compound `CNC(=O)c1cc(Oc2ccc3nc(N[C@@H]4CCCC[C@H]4O)sc3c2)ccn1`, the Potency entry in assay [1] is “inactive”. The figures for the Potency in assay [2] and in assay [3] were 13 µM (active) and 11.6 µM (active), respectively.

Regarding `COc1ccc(C(=O)c2ccccc2)c(O)c1`, the Potency entry in assay [1], in assay [2] and in assay [3] was “inactive” each time.

As to `O=C(c1ccccn1)c1cnn2c(-c3ccncc3)ccnc12`, the Potency entry in assay [1], in assay [2] and in assay [3] was “inactive” each time.

For `CCCCc1ccc(C(=O)Nc2cc(-c3ccc(Cl)cc3)nn2-c2ccc(Cl)cc2)cc1`, the Potency entry in assay [1], in assay [2] and in assay [3] was “inactive” in each case.

`N[C@@H](CC(=O)Nc1ccc(Oc2cc(F)c(F)cc2Br)cc1)C(=O)O`: the Potency entry in assay [1], in assay [2] and in assay [3] was “inactive” each time.

For `Nc1c(CC(=O)O)cccc1C(=O)c1ccc(Br)cc1`, the Potency entry in assay [1], in assay [2] and in assay [3] was “inactive” throughout.

For `O=C(Nc1ccc(N2CCC(C(=O)N3CCOCC3)CC2)cc1)c1cnc(Oc2ccccc2)nc1`, the Potency result in assay [1], in assay [2] and in assay [3] was “inactive” in each case.

For the compound `O=C(Cc1ccc(-c2ccccc2)cc1)NC1CCC1`, the Potency entry in assay [1], in assay [2] and in assay [3] was “inactive” each time.

Regarding `CC(NC(=O)C(O)C(C)C)C(=O)NC1C(=O)N(C)CCc2ccccc21` (centres undefined), the Potency entry in assay [1], in assay [2] and in assay [3] was “inactive” throughout.

Take `CN(C)c1ccc(C2O[C@@H](c3ccccc3)C[C@H](c3ccccc3)O2)cc1` (some centres undefined): the Potency entry in assay [1], in assay [2] and in assay [3] was “inactive” in each case.

For the compound `FC(F)(F)c1cc(C(F)(F)F)c2ccc3nc(-c4nnco4)cn3c2n1`, the Potency result in assay [1], in assay [2] and in assay [3] was “inactive” each time.

As to `COc1cccc(NC[C@@H](O)Cn2c3ccc(Br)cc3c3cc(Br)ccc32)c1`, the Potency entry in assay [1] is “inactive”. The Potency in assay [2] is 18.4 µM (active); in assay [3] it was 16.4 µM (active).

Consider `N#Cc1ccc2[nH]c(O)c(-c3ccc(CN4CCOCC4)cn3)c2c1`, for which the Potency entry in assay [1], in assay [2] and in assay [3] was “inactive” each time.

In the case of `Cc1nc(C#Cc2ccnc(Cl)c2)c(C)n1-c1ccc(F)cc1`, the Potency result in assay [1] is “inactive”. For the same compound, the Potency in assay [2] and in assay [3] was 8.2 µM (active) throughout.

`CC1(C)CC(NC(=O)C(=O)Nc2ccc(Br)cc2)CC(C)(C)N1`: the Potency entry in assay [1] is “inactive”. Besides, the Potency in assay [2] was 3.26 µM (active); in assay [3], 2.59 µM (active).

For `Cn1cc(-c2cnc3ccc4ccc(CS(=O)(=O)NCc5ccccn5)cc4c(=O)c3c2)cn1`, in assay [1], the Potency entry is “inactive”. For the same compound, the Potency is 14.6 µM (active) in assay [2] and 11.6 µM (active) in assay [3].

Consider `FC(F)(F)c1nnc2c(Sc3ccccc3)nc3ccc(Cl)cc3n12`, for which, in assay [1], the Potency result is “inactive”. The figures for the Potency in assay [2] and in assay [3] were 1.46 µM (active) and 0.731 µM (active), respectively.

Turning to `CNC(=O)c1cnn(-c2nc(N)c3ncn([C@@H]4O[C@H](CO)[C@@H](O)[C@H]4O)c3n2)c1`, the Potency entry in assay [1], in assay [2] and in assay [3] was “inactive” each time.

For `CCCCNC(=O)[C@@H]1Cc2ccccc2N1C(=O)[C@@H](N)CC`, the Potency entry in assay [1], in assay [2] and in assay [3] was “inactive” throughout.

`CCNC(=O)[C@@H]1CCCN1C(=O)[C@H](CCCN=C(N)N)NC(=O)[C@H](CC(C)C)NC(=O)CNC(=O)[C@H](Cc1ccc(O)cc1)NC(=O)[C@H](CO)NC(=O)[C@H](Cc1c[nH]c2ccccc12)NC(=O)[C@H](Cc1cnc[nH]1)NC(=O)[C@@H]1CCC(=O)N1` ([pGlu]HWSYGLRP-NHEt): the Potency result in assay [1] and in assay [3] was “inactive” in each case. The Potency in assay [2] was 13.3 µM (active).

In the case of `O=S(=O)(c1ccc(Cl)cc1)N1CCN(c2ccnc3cc(Cl)ccc23)CC1`, the Potency result in assay [1] was “inactive”. In addition, the Potency in assay [2] and in assay [3] was 16.4 µM (active) each time.

Turning to `CC1(C)Oc2ncnc(N)c2N=C1c1ccc(C2CCC(CC(=O)O)CC2)cc1` (centres undefined), the Potency entry in assay [1], in assay [2] and in assay [3] was “inactive” each time.

For `Nc1nc(Cl)nc2c1ncn2[C@@H]1O[C@H](CO)[C@@H](O)[C@@H]1F`, the Potency entry in assay [1] is “inactive”. The Potency in assay [2] was 106 nM (active) and 263 nM (active); in assay [3], 188 nM (active) and 332 nM (active).

`C=CC(=O)Nc1cc(Nc2nccc(-c3c[nH]c4ccccc34)n2)c(OC)cc1N(C)CCN(C)C`: the Potency entry in assay [1] is “inactive”. Also, the values for the Potency in assay [2] and in assay [3] were 0.411 µM (active) and 0.58 µM (active), respectively.

For the compound `O=C(O)[C@H]1Cc2ccccc2CN1`, in assay [1], the activity change, negative = inhibition was 2.34% [at 11.5 µM]. For the same compound, the viability (% of control) in assay [2] is 95.6% [at 4.97 µM]. For the same compound, the viability, % of control in assay [3] is 101% [at 4.97 µM].
